From the supplement of paper PMC11732987, “Enantioselective OTUD7B fragment discovery through chemoproteomics screening and high-throughput optimisation” (Communications Chemistry, 2025)

Columns and labels:
Test in all cases: log2 ratio of Biotin-Ahx-Ub-VS probe labelling (fragment/DMSO); higher = less target engagement (more negative = stronger competition), active = hit call of the paper (q ≤ 0.05, log2 ratio ≤ -1)
Settings in all cases: compound concentration: 200 uM; treatment time: 3 h
[1] = biological target: T1, USP19 (UniProt O94966)
T1 sequence (whole entry): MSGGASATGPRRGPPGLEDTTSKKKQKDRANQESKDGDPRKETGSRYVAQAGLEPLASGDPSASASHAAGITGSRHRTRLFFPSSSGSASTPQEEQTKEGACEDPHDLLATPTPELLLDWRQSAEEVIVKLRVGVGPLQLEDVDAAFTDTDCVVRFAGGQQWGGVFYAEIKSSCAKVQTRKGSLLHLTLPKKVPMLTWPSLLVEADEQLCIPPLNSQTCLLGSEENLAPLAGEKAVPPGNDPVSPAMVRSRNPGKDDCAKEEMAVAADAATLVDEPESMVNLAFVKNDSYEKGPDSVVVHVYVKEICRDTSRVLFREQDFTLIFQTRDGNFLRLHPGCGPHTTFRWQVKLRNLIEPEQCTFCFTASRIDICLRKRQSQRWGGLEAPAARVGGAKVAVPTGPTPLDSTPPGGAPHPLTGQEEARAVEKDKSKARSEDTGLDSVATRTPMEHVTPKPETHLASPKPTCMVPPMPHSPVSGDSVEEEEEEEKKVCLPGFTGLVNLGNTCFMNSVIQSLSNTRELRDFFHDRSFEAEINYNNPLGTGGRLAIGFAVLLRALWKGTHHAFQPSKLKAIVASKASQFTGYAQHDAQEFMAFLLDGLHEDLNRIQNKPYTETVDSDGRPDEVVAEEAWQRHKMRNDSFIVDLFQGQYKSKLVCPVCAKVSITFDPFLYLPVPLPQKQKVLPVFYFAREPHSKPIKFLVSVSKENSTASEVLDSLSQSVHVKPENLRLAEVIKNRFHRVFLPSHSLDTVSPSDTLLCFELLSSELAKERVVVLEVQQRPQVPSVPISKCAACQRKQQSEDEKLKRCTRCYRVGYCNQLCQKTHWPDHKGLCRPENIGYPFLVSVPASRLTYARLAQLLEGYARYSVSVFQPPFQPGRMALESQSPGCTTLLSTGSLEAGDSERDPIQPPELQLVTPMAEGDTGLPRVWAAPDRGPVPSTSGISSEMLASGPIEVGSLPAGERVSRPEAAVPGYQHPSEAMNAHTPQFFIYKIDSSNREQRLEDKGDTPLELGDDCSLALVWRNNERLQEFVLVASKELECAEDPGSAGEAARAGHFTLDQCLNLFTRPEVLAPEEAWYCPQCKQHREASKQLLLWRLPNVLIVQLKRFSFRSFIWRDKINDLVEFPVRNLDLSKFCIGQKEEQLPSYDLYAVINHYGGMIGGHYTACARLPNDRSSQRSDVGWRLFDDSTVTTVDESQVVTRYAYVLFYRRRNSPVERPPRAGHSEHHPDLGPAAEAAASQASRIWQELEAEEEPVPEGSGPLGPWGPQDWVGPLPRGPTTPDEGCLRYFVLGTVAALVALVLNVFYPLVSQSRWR
Procedure, shortened: (§1)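 Each value is an average log2 ratio of fragment to vehicle, tested by unpaired t-test. The underlying Spectronaut label-free quantities were global-median-normalised, and only proteins with ≥2 unique peptides were included. Triplicate HEK293T lysate samples (495 µg) were exposed to fragment at 200 µM or vehicle for 3 h, then to Biotin-Ahx-Ub-VS at 0.5 µM final for 1 h, before NeutrAvidin enrichment of labelled DUBs, LysC and trypsin digestion, and diaPASEF LC-MS/MS.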

[2] = biological target: USP24 (UniProt Q9UPU5)
Sequence of USP24 (Q9UPU5 whole entry): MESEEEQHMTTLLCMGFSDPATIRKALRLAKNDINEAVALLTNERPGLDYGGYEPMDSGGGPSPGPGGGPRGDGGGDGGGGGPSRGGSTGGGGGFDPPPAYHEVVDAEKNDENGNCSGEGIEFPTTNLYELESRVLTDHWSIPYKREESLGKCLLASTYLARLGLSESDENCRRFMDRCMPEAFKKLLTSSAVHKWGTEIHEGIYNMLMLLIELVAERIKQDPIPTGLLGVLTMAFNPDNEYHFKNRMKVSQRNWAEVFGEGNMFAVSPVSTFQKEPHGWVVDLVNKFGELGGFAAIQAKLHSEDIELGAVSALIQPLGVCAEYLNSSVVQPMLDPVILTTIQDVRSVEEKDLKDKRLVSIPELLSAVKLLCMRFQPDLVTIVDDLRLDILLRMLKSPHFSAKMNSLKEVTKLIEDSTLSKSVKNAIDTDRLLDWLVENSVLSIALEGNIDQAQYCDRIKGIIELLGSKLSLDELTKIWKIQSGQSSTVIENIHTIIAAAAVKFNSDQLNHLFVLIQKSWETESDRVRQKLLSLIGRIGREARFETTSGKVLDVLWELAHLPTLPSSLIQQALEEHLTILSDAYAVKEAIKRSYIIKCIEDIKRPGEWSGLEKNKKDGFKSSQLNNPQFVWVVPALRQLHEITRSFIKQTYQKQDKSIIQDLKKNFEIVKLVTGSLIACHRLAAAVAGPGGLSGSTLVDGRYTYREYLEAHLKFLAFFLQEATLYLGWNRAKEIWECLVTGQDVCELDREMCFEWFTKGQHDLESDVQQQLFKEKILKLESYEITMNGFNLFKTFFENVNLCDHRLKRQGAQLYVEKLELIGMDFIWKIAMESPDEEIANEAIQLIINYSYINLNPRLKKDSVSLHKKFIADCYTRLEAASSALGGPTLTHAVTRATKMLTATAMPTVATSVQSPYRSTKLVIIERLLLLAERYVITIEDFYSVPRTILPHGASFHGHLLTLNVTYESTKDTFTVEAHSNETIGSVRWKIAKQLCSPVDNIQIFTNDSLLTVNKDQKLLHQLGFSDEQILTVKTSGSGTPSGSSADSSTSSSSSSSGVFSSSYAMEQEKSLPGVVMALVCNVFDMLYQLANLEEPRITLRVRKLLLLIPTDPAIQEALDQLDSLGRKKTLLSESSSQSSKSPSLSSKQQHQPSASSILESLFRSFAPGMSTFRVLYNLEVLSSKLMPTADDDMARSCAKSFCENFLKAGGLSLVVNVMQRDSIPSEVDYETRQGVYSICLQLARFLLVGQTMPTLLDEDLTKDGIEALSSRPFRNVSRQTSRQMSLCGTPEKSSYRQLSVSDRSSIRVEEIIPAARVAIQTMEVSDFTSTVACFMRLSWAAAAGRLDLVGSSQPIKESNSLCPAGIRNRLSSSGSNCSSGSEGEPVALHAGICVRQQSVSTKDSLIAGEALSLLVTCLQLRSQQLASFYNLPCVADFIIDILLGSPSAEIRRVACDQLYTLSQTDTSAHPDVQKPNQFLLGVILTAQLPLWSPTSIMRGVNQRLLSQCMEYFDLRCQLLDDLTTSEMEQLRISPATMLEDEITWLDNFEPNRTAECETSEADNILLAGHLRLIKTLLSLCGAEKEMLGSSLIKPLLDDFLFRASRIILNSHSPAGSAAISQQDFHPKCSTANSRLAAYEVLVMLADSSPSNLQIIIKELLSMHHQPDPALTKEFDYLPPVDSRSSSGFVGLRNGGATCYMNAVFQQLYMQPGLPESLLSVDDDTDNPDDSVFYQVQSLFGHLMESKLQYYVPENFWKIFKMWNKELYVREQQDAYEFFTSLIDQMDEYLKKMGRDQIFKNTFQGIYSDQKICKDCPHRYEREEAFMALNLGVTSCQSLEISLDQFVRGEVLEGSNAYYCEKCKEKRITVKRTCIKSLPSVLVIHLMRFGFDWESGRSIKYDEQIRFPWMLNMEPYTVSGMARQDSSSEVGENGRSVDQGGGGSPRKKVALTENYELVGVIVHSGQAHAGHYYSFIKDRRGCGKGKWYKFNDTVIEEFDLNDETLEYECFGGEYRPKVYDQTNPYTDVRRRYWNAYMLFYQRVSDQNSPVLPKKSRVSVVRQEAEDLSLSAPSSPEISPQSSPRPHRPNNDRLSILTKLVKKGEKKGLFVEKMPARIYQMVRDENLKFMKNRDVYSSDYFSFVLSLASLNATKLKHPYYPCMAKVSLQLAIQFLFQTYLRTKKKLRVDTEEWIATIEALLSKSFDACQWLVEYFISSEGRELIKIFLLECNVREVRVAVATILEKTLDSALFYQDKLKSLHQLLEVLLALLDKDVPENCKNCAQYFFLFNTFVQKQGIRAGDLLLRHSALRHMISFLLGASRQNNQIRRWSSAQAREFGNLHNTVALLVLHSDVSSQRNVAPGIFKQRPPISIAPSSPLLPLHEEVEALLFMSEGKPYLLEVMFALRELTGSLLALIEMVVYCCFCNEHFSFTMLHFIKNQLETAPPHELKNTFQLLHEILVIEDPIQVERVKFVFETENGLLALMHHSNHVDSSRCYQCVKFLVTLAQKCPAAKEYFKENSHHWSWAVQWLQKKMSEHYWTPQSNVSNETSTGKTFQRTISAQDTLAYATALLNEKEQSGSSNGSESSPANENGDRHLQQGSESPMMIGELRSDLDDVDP
Procedure, shortened: as §1

[3] = biological target: T2, USP25 (UniProt Q9UHP3)
T2 sequence (whole entry): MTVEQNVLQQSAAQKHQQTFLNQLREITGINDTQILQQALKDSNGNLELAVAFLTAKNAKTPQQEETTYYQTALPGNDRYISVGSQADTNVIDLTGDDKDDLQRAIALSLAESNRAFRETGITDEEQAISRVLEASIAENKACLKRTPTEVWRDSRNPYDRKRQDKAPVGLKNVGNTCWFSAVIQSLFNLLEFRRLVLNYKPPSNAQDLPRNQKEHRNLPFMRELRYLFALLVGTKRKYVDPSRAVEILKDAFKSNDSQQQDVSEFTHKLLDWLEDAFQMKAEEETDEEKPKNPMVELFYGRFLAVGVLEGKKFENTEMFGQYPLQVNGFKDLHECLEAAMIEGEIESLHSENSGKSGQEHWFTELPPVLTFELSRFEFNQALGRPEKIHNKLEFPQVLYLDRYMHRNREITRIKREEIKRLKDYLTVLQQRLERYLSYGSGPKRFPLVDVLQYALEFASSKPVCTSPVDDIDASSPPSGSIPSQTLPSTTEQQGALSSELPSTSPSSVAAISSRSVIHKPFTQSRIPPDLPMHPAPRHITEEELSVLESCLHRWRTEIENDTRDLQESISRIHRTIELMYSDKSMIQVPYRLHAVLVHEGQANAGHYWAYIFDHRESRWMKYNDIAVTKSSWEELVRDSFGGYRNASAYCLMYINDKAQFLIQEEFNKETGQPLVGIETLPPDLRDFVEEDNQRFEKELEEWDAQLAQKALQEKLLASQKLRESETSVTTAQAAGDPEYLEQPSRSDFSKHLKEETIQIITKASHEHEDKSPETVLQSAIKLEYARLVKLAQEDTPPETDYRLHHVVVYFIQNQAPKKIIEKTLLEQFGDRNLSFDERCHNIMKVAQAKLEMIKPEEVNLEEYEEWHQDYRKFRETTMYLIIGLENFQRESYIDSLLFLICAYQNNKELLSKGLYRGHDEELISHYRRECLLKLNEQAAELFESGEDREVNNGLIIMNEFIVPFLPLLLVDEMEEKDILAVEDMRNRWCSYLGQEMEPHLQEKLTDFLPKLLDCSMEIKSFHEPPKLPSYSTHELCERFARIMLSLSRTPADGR
Procedure, shortened: as §1

[4] = biological target: T3, USP28 (UniProt Q96RU2)
T3 sequence (whole entry): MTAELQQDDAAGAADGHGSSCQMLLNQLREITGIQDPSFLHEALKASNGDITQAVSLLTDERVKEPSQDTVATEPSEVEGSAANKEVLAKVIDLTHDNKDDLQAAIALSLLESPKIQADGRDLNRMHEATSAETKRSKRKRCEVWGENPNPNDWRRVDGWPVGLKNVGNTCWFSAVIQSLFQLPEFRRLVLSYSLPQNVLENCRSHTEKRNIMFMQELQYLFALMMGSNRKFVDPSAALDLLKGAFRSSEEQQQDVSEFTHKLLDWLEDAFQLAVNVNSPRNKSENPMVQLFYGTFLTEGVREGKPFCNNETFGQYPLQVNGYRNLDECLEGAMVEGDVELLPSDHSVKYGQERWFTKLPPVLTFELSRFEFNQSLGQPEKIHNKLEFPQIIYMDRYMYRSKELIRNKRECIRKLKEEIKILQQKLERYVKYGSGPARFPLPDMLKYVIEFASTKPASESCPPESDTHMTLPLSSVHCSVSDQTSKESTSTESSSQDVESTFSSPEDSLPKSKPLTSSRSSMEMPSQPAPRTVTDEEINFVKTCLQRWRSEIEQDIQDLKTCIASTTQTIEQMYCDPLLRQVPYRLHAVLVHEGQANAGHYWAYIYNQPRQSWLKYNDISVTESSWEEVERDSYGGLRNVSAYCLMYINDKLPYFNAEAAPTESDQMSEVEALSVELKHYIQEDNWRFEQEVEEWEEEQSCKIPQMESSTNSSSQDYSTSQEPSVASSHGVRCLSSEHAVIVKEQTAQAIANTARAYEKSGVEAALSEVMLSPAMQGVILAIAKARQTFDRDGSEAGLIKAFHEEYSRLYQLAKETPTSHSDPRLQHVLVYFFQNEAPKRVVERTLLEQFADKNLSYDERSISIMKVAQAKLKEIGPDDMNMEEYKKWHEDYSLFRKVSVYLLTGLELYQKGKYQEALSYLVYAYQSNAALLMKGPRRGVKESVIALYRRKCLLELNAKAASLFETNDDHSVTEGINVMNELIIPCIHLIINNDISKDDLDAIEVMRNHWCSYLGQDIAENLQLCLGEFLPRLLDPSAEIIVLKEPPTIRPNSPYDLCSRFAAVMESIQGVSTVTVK
Procedure, shortened: as §1

Measured: log2 ratio of Biotin-Ahx-Ub-VS probe labelling

CNC(=O)C1(NC(=O)CCl)CCCCC1
inactive: [1] 0.162 | [2] 0.0556 | [3] -0.118 | [4] -0.181
